Results on 1 sequence are retold here after PMC7862700, “An all-to-all approach to the identification of sequence-specific readers for epigenetic DNA modifications on cytosine”.

Assay in all cases: DAPPL (digital affinity profiling via proximity ligation, sequencing); 10 mM Tris-HCl pH 7.5, 50 mM NaCl, 1 mM DTT, 4% glycerol, room temperature, 30 min; GST-TFs on glutathione beads, 16-mer random dsDNA library, 0.1% formaldehyde crosslink after washing; high values mean tight binding
Common to all, as to conditions: protein: recombinant; tags: N-terminal GST; dsDNA, one strand shown

One test deals with ELF4 (Homo sapiens, UniProt Q99607 1-663). In outline:
(§1)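 Sequencing on an Illumina NextSeq500 followed washing, crosslinking with 0.1% formaldehyde, proximity ligation (BsaI/T4 ligase, 1 h, 37 °C) and PCR amplification of pools that had been incubated for 30 min at room temperature with 200 nmole of a random double-stranded 16-mer DNA library in Tris/NaCl/DTT/glycerol buffer. Each pool held DNA-barcoded human transcription factors, expressed in yeast as GST fusions and captured on glutathione beads, plus a tag-only sample. Binding signal is a hexamer's read frequency for a factor divided by its frequency in the tag-only sample.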

A further test has as its target T1, ELK4 (Homo sapiens, UniProt P28324-2 1-405).
T1 sequence: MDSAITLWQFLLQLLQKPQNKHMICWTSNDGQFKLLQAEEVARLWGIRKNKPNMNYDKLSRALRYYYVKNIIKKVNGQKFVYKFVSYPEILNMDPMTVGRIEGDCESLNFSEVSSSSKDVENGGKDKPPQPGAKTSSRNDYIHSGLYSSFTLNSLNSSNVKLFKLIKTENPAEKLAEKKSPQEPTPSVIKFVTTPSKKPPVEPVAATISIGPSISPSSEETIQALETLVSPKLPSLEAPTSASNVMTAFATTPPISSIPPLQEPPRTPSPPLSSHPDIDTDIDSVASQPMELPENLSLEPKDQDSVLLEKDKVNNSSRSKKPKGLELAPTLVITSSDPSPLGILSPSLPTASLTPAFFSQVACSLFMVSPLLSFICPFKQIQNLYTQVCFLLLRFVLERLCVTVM
The procedure, abridged: as §1

Another test deals with T2, ELF3 (Homo sapiens, UniProt P78545 1-371).
T2 sequence: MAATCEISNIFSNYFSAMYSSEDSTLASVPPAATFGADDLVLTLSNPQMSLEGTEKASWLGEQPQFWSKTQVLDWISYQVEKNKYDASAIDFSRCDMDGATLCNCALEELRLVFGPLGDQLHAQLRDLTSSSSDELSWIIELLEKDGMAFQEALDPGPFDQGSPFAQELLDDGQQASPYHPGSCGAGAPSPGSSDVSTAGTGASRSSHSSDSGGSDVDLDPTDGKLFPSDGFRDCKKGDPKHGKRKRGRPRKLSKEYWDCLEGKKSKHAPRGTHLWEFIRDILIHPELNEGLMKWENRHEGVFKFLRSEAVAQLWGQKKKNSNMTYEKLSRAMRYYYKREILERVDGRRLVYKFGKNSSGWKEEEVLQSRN
The procedure, abridged:
as §1

Another test addresses ETV1 (Homo sapiens, UniProt P50549 1-477). In outline:
as §1

Another test addresses T3, ERF (Homo sapiens, UniProt P50548 1-548).
T3 sequence: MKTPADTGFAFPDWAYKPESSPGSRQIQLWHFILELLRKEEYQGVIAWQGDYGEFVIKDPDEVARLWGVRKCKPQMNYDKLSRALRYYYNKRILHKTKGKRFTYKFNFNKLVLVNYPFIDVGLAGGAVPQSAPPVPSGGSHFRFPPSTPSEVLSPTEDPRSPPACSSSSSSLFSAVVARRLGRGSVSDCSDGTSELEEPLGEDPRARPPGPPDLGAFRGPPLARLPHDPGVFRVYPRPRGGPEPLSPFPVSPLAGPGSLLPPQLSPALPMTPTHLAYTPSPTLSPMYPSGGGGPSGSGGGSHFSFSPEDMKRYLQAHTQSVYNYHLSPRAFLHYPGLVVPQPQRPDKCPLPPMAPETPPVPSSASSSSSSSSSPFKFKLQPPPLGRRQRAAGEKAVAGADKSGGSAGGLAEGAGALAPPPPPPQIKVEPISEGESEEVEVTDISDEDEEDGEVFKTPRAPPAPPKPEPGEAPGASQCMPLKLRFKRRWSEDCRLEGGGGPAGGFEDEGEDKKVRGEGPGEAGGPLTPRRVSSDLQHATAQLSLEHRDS
In outline: as §1

In the next test the target is T4, ETV3L (Homo sapiens, UniProt Q6ZN32 1-361).
T4 sequence: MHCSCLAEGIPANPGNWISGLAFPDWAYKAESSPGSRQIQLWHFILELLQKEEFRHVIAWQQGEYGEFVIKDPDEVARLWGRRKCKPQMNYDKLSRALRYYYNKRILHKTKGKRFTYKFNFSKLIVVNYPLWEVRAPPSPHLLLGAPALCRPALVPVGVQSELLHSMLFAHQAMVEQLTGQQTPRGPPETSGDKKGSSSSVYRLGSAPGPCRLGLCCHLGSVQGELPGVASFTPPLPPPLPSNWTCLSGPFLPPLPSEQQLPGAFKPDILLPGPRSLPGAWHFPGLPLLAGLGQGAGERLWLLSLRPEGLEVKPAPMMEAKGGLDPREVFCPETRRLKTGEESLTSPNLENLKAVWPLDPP
The procedure, abridged:
as §1

The next test concerns the target T5, ETS2 (Homo sapiens, UniProt P15036 1-469).
T5 sequence: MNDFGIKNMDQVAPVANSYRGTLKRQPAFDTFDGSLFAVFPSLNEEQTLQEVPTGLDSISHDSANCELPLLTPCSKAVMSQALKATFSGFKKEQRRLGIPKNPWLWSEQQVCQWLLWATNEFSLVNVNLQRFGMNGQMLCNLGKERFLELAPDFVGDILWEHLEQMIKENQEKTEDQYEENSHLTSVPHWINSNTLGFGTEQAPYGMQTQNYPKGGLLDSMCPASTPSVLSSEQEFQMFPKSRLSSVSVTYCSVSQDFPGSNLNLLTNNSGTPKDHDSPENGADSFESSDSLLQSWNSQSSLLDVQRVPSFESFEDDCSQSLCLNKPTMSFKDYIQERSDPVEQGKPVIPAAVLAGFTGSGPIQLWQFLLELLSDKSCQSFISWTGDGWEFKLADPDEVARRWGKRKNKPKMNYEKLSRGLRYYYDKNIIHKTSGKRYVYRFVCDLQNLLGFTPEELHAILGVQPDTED
In outline:
as §1

The next test has as its target T6, SPDEF (Homo sapiens, UniProt O95238 1-335).
T6 sequence: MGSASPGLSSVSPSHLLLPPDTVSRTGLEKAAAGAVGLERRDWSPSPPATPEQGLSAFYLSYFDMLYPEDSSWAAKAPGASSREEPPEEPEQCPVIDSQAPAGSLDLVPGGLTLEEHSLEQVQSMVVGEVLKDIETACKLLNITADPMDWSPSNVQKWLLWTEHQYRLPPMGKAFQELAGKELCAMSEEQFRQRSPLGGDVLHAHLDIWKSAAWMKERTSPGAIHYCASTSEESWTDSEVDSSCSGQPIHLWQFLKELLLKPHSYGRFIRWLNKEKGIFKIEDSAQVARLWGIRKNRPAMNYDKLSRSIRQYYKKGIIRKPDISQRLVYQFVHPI
The procedure, abridged:
as §1

A further test concerns the target T7, ETV3 (Homo sapiens, UniProt P41162-2 1-143).
T7 sequence: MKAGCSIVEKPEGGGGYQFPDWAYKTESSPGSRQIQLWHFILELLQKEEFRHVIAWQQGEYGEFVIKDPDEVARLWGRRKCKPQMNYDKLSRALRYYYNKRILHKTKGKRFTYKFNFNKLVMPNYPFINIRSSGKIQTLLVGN
In outline:
as §1

For another test, the target named is ETV6 (Homo sapiens, UniProt P41212 1-452). In outline:
as §1

Sequence of ELF4 (Q99607 whole entry, the tested form may be a part): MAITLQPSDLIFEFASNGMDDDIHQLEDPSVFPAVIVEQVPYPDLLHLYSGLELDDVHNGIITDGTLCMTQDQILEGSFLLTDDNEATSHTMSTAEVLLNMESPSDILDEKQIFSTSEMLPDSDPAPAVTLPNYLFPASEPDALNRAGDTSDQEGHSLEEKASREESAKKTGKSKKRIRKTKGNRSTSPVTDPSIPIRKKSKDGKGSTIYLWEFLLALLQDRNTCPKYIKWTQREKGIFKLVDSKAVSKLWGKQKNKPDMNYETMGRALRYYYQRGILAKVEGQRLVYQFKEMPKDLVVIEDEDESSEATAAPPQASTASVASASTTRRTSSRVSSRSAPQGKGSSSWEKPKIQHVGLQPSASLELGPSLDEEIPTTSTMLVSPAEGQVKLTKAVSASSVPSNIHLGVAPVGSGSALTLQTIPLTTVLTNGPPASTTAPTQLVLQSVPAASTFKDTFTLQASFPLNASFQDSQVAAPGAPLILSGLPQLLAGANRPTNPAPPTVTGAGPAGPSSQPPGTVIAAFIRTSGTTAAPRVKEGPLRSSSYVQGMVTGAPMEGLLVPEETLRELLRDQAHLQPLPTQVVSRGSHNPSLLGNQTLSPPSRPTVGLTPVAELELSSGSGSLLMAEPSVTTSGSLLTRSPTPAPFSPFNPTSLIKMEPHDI
Sequence of ETV1 (P50549 whole entry): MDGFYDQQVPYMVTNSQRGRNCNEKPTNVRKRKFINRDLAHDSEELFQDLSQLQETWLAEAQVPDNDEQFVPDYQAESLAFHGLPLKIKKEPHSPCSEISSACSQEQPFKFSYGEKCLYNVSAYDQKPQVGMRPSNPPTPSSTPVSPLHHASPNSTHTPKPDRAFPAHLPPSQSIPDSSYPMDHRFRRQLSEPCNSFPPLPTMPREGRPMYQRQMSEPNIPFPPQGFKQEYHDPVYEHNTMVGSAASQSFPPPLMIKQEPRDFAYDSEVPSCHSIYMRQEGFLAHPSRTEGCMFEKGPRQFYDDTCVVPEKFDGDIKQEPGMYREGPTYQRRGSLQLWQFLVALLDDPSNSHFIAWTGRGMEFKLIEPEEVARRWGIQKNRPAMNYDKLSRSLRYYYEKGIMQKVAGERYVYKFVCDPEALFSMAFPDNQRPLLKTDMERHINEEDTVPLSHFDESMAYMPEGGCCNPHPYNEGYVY
Sequence of ETV6 (P41212 whole entry): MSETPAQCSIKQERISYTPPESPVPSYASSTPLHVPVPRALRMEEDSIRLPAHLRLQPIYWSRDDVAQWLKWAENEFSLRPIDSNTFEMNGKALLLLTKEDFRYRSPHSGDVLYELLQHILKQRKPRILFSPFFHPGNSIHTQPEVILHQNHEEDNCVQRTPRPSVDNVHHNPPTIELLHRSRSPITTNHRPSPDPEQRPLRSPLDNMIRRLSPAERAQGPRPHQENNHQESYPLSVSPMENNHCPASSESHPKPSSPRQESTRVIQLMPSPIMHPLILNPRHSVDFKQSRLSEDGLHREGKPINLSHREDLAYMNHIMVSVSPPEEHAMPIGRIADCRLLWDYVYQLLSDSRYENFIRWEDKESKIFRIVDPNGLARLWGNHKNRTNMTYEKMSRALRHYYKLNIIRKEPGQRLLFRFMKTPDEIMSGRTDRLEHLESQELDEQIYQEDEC

In the case of CAGCCC, the binding signal is 1.06 fold enrichment (6-mer frequency, TF over GST control) with ELF4; 1.19 fold enrichment (6-mer frequency, TF over GST control) in the test with ELK4; 1.35 fold enrichment (6-mer frequency, TF over GST control) in the test with ELF3; 1.01 fold enrichment (6-mer frequency, TF over GST control) with ETV1; 1.08 fold enrichment (6-mer frequency, TF over GST control) in the test with ERF; 1.07 fold enrichment (6-mer frequency, TF over GST control) in the test with ETV3L. Moreover, the binding signal in the test with ETS2 was 1.13 fold enrichment (6-mer frequency, TF over GST control); with SPDEF, 1.02 fold enrichment (6-mer frequency, TF over GST control); with ETV3 it was 1.05 fold enrichment (6-mer frequency, TF over GST control); with ETV6, 1.12 fold enrichment (6-mer frequency, TF over GST control).
